Experimental data: PubChem BioAssay
The other results are listed elsewhere or left out. Results filed as inconclusive are left out. The source made the active and inactive calls.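 Rule for the calls, unless noted: active = thallium entry rate above the same plate's blocked-transporter control wells by more than 3 SD; inconclusive = the two repeat wells disagree; inactive = the rest.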

Experiments:
[1] = target: Solute carrier family 12 member 5 (Homo sapiens) (UniProt Q9H2X9); assay: KCC2 modulators in sodium-free buffer, confirmation, cell-based, HEK293 KCC2, thallium flux, secondary assay (AID 1713;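 active = thallium flux slope above the same plate's solvent-only control mean plus 3 SD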); settings: FluoZin2 fluorescence, at 10 µM, stronger effect = higher value
Sequence of Solute carrier family 12 member 5 (Homo sapiens) (Q9H2X9 whole entry, looked up): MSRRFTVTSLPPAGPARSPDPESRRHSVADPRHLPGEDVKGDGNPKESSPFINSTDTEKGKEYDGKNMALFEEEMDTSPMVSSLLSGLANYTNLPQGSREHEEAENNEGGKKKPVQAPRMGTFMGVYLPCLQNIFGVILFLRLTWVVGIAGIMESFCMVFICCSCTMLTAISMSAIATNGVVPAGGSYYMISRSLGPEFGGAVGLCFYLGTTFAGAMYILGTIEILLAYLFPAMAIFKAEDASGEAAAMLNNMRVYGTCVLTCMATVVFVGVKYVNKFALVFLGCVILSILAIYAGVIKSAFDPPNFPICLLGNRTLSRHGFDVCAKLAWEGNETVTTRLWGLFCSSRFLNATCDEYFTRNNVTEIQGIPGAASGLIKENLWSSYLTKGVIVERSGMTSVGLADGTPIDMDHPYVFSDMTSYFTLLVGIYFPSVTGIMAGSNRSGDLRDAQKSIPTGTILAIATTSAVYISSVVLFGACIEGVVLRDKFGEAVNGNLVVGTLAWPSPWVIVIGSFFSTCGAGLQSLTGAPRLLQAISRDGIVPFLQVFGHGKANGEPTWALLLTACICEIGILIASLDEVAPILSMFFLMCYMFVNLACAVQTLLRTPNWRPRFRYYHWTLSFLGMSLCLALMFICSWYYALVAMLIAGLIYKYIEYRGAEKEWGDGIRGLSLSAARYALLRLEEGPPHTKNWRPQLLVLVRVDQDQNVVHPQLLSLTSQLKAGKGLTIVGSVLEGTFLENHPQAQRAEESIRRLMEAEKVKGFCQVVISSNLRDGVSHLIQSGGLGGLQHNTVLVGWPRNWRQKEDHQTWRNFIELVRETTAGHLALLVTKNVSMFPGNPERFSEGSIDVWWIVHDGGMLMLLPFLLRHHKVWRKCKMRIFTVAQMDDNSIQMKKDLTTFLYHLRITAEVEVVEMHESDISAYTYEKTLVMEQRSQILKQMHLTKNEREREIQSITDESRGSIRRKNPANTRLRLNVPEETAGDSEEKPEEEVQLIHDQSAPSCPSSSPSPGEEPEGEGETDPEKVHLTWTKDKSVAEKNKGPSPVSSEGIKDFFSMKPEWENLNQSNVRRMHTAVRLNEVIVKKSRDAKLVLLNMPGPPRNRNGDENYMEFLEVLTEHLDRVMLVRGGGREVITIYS

[2] = PubChem AID 1714; settings: HEK293-KCC2 + bumetanide/ouabain, thallium flux FluoZin2; at 10 µM; stronger effect = higher value;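 note: raw slope of fluorescence over initial fluorescence between 10 and 20 s after thallium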
[3] = thallium flux modulation in parental HEK cells, confirmation, counter-screen for KCC2 modulator project, cell-based, counterscreen 1 (AID 1716;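 active = thallium flux rate significantly above the same plate's solvent-only control wells, beyond their mean plus 3 SD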); settings: HEK293 parental cells, thallium flux FluoZin2, ouabain; at 10 µM; baseline-ratio fluorescence slope, 10–20 s after thallium
[4] = target: Solute carrier family 12 member 5 (Homo sapiens) (UniProt Q9H2X9); assay: KCC2 inhibitors and activators, ouabain retest, confirmation, HEK-KCC2 cells (AID 1717;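 active = thallium flux slope beyond 3 SD from same-plate DMSO control mean in most replicates, usually higher, sometimes lower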;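 note: slope of initial-normalized fluorescence between seconds 10 and 20 after thallium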); settings: HEK293-KCC2, thallium flux FluoZin2 fluorescence, at 10 µM, bidirectional: low = inhibitor, high = activator
[5] = native HEK Tl+ uptake effects, second counter-screen – HEK cells, counterscreen 2, counter-screen for KCC2 modulator project, confirmation (AID 1718;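 active = thallium flux slope above the same plate's solvent-control mean plus 3 SD in both duplicate wells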;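 note: run without ouabain in cells lacking the KCC2 cotransporter; slope of fluorescence scaled to its starting value between 10 and 20 s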); settings: HEK293 parental, thallium flux FluoZin-2 fluorescence slope; at 10 µM
[6] = target: Solute carrier family 12 member 5 (Homo sapiens) (UniProt Q9H2X9); assay: KCC2 modulators without ouabain present, confirmation, cell-based, HEK293 KCC2, thallium flux, FluoZin2, secondary assay 2 (AID 1715;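 active = thallium flux slope more than 3 SD above or below the plate's solvent-only control mean, mostly below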;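 note: raw slope with 0.1% DMSO as baseline and bumetanide as block control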); settings: HEK293-KCC2, thallium flux FluoZin2 fluorescence; at 10 µM; actives lie on both sides; F/F0 rise rate, 10–20 s post-thallium

COc1ccc(Cl)cc1C(=O)NNC(=S)NC(=O)/C=C/c1ccco1
active: normalized thallium flux [2] 0.0479 | thallium flux rate (normalised fluorescence) [3] 0.0367 | raw Tl+ flux slope (below DMSO = inhibition, above = activation) [4] 0.0379 | thallium flux slope [5] 0.0335
inactive: normalised thallium flux (F/F0 slope) [1] 0.0165

COc1cccc(NC(=S)NC(=O)c2c(Cl)c(C)nn2C)c1
active: normalised thallium flux (F/F0 slope) [1] 0.0264 | normalized thallium flux [2] 0.063 | thallium flux rate (normalised fluorescence) [3] 0.0727 | raw Tl+ flux slope (below DMSO = inhibition, above = activation) [4] 0.066 | thallium flux slope [5] 0.0309

COC(=O)c1sc(NC(=S)NC(=O)c2ccc(C)cc2)nc1C
active: normalised thallium flux (F/F0 slope) [1] 0.0256 | normalized thallium flux [2] 0.104 | thallium flux rate (normalised fluorescence) [3] 0.0618 | raw Tl+ flux slope (below DMSO = inhibition, above = activation) [4] 0.0617 | thallium flux slope [5] 0.0234

CC1CCCCN1S(=O)(=O)c1ccc(C(=O)Nc2nnc(-c3cccs3)o2)cc1 (centres undefined)
active: normalized thallium flux [2] 0.0292 | raw Tl+ flux slope (below DMSO = inhibition, above = activation) [4] 0.0294
inactive: normalised thallium flux (F/F0 slope) [1] 0.0106 | normalized thallium flux [6] 0.033 | thallium flux slope [5] 0.0123

O=C(CSc1ccc(-c2cccs2)nn1)Nc1ccccc1F
active: raw Tl+ flux slope (below DMSO = inhibition, above = activation) [4] 0.017
inactive: normalised thallium flux (F/F0 slope) [1] 0.00973 | normalized thallium flux [2] 0.00689 | thallium flux rate (normalised fluorescence) [3] 0.00368 | thallium flux slope [5] 0.0107

Cc1ccc(N=Cc2c(O)n(-c3nccs3)c(=O)c3ccccc23)c(C)c1
active: normalised thallium flux (F/F0 slope) [1] 0.000176 | normalized thallium flux [2] -0.00484 | normalized thallium flux [6] 0.0195 | raw Tl+ flux slope (below DMSO = inhibition, above = activation) [4] 0.0222 | thallium flux slope [5] 0.00674

Cc1ccccc1NC(=S)NNC(=O)c1cccc(Br)c1
active: normalized thallium flux [2] 0.028 | raw Tl+ flux slope (below DMSO = inhibition, above = activation) [4] 0.0311
inactive: normalised thallium flux (F/F0 slope) [1] 0.0117 | normalized thallium flux [6] 0.0325 | thallium flux slope [5] 0.0126

Cc1cc(C)c2cc(CN(Cc3cccs3)Cc3nnnn3CC3CCCO3)c(=O)[nH]c2c1 (centres undefined)
inactive: normalised thallium flux (F/F0 slope) [1] 0.0146 | normalized thallium flux [2] 0.0043 | thallium flux slope [5] 0.00821
active: thallium flux rate (normalised fluorescence) [3] 0.00572 | raw Tl+ flux slope (below DMSO = inhibition, above = activation) [4] 0.0137

Cc1cc(C(=O)NNC(=S)Nc2ccccc2C)cs1
active: normalized thallium flux [2] 0.0117
inactive: normalised thallium flux (F/F0 slope) [1] 0.00983 | normalized thallium flux [6] 0.0323 | raw Tl+ flux slope (below DMSO = inhibition, above = activation) [4] 0.0239 | thallium flux slope [5] 0.0109

Cc1ccc(-n2ncc3c(Nc4cccc(C(=O)O)c4)ncnc32)cc1
inactive: normalised thallium flux (F/F0 slope) [1] 0.00874 | normalized thallium flux [2] 0.00541 | normalized thallium flux [6] 0.0319 | raw Tl+ flux slope (below DMSO = inhibition, above = activation) [4] 0.0185 | thallium flux slope [5] 0.0099

Oc1c(Cl)cc(Cl)c(Cl)c1Cc1c(O)c(Cl)cc(Cl)c1Cl
inactive: normalised thallium flux (F/F0 slope) [1] 0.0104 | normalized thallium flux [6] 0.0364 | thallium flux slope [5] 0.0102
active: normalized thallium flux [2] 0.0366

Cn1c(CCCOc2ccc(Cl)cc2Cl)n[nH]c1=S
active: normalized thallium flux [2] 0.00856 | normalized thallium flux [6] 0.0217 | raw Tl+ flux slope (below DMSO = inhibition, above = activation) [4] 0.0131
inactive: normalised thallium flux (F/F0 slope) [1] 0.00558 | thallium flux slope [5] 0.00939

COc1cc(OC)cc(C(=O)NCCSCc2ccco2)c1
inactive: normalised thallium flux (F/F0 slope) [1] 0.00951 | normalized thallium flux [2] 0.00654 | normalized thallium flux [6] 0.0289 | raw Tl+ flux slope (below DMSO = inhibition, above = activation) [4] 0.0187 | thallium flux slope [5] 0.0101

COc1cccc2sc(Nc3nc(C)c(C(C)=O)s3)nc12
active: normalized thallium flux [2] 0.0124
inactive: normalised thallium flux (F/F0 slope) [1] 0.00922 | normalized thallium flux [6] 0.0359 | raw Tl+ flux slope (below DMSO = inhibition, above = activation) [4] 0.0215 | thallium flux slope [5] 0.0124
